MARV entry inh: blocks Marburg virus binding to or entry into cells | Marburg virus pseudotyped entry inhibition, cell reporter | Potency, µM (doses to about 37.8 µM), without a hit: at the top dose activity change, negative = inhibition, hits mostly inhibitors | 1.8% of 300,000 active; calls by dose curve; tested in HEK293 cells; further: potency means the concentration at half of the fitted maximal effect; on the % scale 0 is the no-effect control and ±100 the full control effect
Pf growth 96h: P. falciparum growth inhibition at 96 hours; P. falciparum luciferase reporter growth, 96 h; Potency, µM (series often up to 28.7 µM), inactives show at the highest dose activity change, negative = inhibition, most hits filed as inhibitors; AID 504834; 6.9% of 320,000 active; further: potency means the concentration at half of the fitted maximal effect; on the % scale 0 is the no-effect control and ±100 the full control effect
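Erythrocytes infected with luciferase-expressing P. falciparum were dispensed at 2% hematocrit and 0.05% parasitemia (final), then incubated with compounds 96 hours at 37 C in 5% CO2. Luminescence after detection reagent addition reported growth.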
LASV entry inh: inhibitors of Lassa virus binding or cell entry. AID 540256. Lassa virus pseudotype entry inhibition, cell reporter. 1.2% of 300,000 active. Potency, µM (doses to about 37.9 µM), inactives show at the highest dose activity change, negative = inhibition, usual class: inhibitors; calls by dose curve; tested in HEK293 cells; further: potency means the concentration at half of the fitted maximal effect; on the % scale 0 is the no-effect control and ±100 the full control effect; nearly all actives have a fitted effect of over 50% in size
CHX counter: counter-screen for Shiga toxin inhibitors: cycloheximide protein synthesis inhibition; cell reporter, cycloheximide protein synthesis inhibition counterscreen; 12% of 300,000 active; max response, %; in the data active means max response mostly above about 13%, no sharp cut-off; inactive means mostly below about 14%; further: read at 38.3 µM for the half of the compounds with a filed dose; 0% is about no effect
Shiga inhibitor: Shiga toxin inhibition | Vero cells, Shiga toxin protein synthesis inhibition reporter | inhibition, % at 38.7 µM | 9.2% of 290,000 active; in the data active means inhibition mostly above about 28%, no sharp cut-off; inactive means mostly below about 43%; further: 0% is about no effect
Pf growth 48h: inhibits P. falciparum growth in the first generation, 48 h; P. falciparum luciferase growth in erythrocytes, 48 h; Potency, µM (top dose mostly 28.7 µM), for the others: at the highest dose activity change, negative = inhibition, actives largely listed as inhibitors; 5.9% of 310,000 active; further: potency means the concentration at half of the fitted maximal effect; on the % scale 0 is the no-effect control and ±100 the full control effect
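Firefly luciferase activity from engineered P. falciparum reports growth; inhibitors lower the luminescent signal. Cultures contained 2% hematocrit erythrocytes at 0.1% final parasitemia.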
* marks the source's active call; other numbers are inactive results; ? = inconclusive; / = no result given; [ ] = remark or other dose. Sampled rows, rich in hits. Any-hit rate of the full collection: about 19%. Unless noted, the call rests on the fitted dose curve; in most records, active means well fitted inhibition curve with a large enough effect; inconclusive means small, poorly fitted or top-dose-only effect, or another doubt; inactive means no such curve, though single readings can be large or run the other way.

SMILES | MARV entry inh | Pf growth 96h | LASV entry inh | CHX counter | Shiga inhibitor | Pf growth 48h
CC(=O)NCCC(=O)Nc1nc2c(ccc3ccccc32)s1 | 3%[46.1 µM] | 20% | -15%[46.1 µM] | 15* | 20 | 30%
Cc1ccc(C)c(NC(=O)c2ccc3c(c2)CCN3S(=O)(=O)c2ccccc2)c1 | -18%[46.1 µM] | / | 1%[46.1 µM] | / | / | /
CCCCCn1c(=O)[nH]c2cc(C(=O)NCc3ccccc3)ccc2c1=O | -4%[46.1 µM] | / | 2%[46.1 µM] | / | / | /
CC(=O)c1cccc(OCc2cc(C(=O)NCc3nc(C)c(C)s3)no2)c1 | 5% | -2% | -4% | 40* | 83* | -27%
Cc1ccc(N2C(=O)NC(=O)/C(=C\C=C\c3ccco3)C2=O)cc1 | / | 33% | / | 61* | 56* | 9%
Cc1ccccc1NC1(C#N)C(=O)Nc2ccccc21 (centres undefined) | -4% | 30% | -8% | -1 | -15 | /
COc1ccc(S(=O)(=O)N2CCOCC2)cc1NC(=O)c1cc(=O)[nH]c2ccccc12 | / | ? | / | / | / | -29%
COc1ccc(CNC(=O)Nc2ccc(C)cc2)cc1 | -1%[46.1 µM] | 6% | 18% | 24* | 76* | 84%
O=C(CSc1nnc(C2CC2)n1-c1ccccc1)NCc1ccco1 | 1% | ? | -1% | -3 | 6 | /
O=C(NCC1CCCO1)C(=O)N/N=C/c1ccc(O)c(Cl)c1 (centres undefined) | 12%[46.1 µM] | 4.1µM* | 1% | 1 | 12 | -2%
COc1ccccc1N(CC(=O)NC1CCCC1)C(=O)CCCC(=O)Nc1ccccn1 | ? | ? | / | 3 | 2 | -15%
O=C(CCS(=O)(=O)Cc1ccc(Cl)cc1)NCCc1ccccc1 | 7%[46.1 µM] | 6% | -22%[46.1 µM] | 19* | 15 | 48%
c1ccc2c(c1)cnc1ccccc12 | 22% | ? | 4% | 24* | 29 | 49%
O=C(CCn1c(=O)oc2ccccc21)Nc1ccc(N2CCOCC2)cc1 | 3%[46.1 µM] | 13% | 6%[46.1 µM] | 9 | -3 | -13%
Cc1ccc(C(=O)Nc2ccc(CN3CCS(=O)(=O)CC3)cc2)cc1C | 26% | 43% | 26% | 36* | 73* | 8%
O=C(O)c1cccc(NC(=S)NC(NC(=O)c2cccc([N+](=O)[O-])c2)C(Cl)(Cl)Cl)c1 (centres undefined) | / | -8% | / | 11* | 21 | 107%
CCCS(=O)(=O)c1c(S(=O)(=O)CCC)c2cc(CC)ccn2c1C(=O)c1ccc(OC)cc1 | 16%[46.1 µM] | / | -16%[46.1 µM] | / | / | /
CCn1nc(C)c(CN2CCN(Cc3ccsc3)C(CCO)C2)c1C (centres undefined) | -3%[46.1 µM] | ? | -15%[46.1 µM] | -2 | -11 | 11%
CCOCCCN1CN(Cc2ccccc2)CNC1=S | 10% | ? | 22% | -2 | -11 | 4%
Cc1ccc(C(=O)N/N=C2\CCc3ccccc32)c(C)c1 | ? | ? | ? | 63* | 152* | 166%
O=C(N/N=C1\CCCc2ccccc21)c1ccccc1[N+](=O)[O-] | 15% | ? | ? | 4 | 10 | ?
C[C@]1(C(=O)NCCN2CCOCC2)C=C[C@@H](Cc2ccccc2)N1C(=O)c1ccccc1 | -4% | -23% | 2% | -5 | -12 | 18%
COc1ccc(NC(=O)c2ccccn2)cc1 | ? | 316% | ? | 24 | 19 | 283%
COC(=O)c1sc(NC(=O)C(C)C)c(C(=O)OC)c1C | ? | ? | 0% | 40* | 16 | 9%
CC(=O)Nc1ccc(NC(=O)C/C(C)=N/NC(=O)C(=O)N2CCCC2)cc1 | 3% | ? | 17% | 17 | 5 | 33%
Cn1nc(-c2ccc(C(=O)N3CCN(Cc4ccccc4)CC3)cc2)c2ccccc2c1=O | ? | 13µM* | 0% | -2 | -13 | /
CN(C)CCNc1ncnc2c1sc1nc(N3CCOCC3)c3c(c12)CC(C)(C)SC3 | 15µM* | ? | ? | -8 | -15 | ?
C/C(=N\NC(=O)c1ccc(C)cc1C)c1ccc2c(c1)OCO2 | ? | 3.7µM* | ? | 26* | 67* | 10µM*
